Drawing on PubChem BioAssay AID652039 (The Scripps Research Institute Molecular Screening Center, 2013), this text covers activation for 56 compounds.

In all, about 370,000 compounds went through this assay and about 3,300 (0.89%) were called active. Shown is part of a subset that was picked to be rich in actives. Values without a mark were called inactive.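 How the source made its calls: active means activation above the mean of all tested compounds plus 3 SD, computed per campaign excluding outliers beyond control limits (cut at about 13% in these data); inactive means the rest.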

This assay deals with Kallikrein-7 (Homo sapiens) (UniProt P49862). Kind of assay: proKLK7 zymogen activators, primary screen, biochemical, fluorescence intensity (AID 652039). To be noted: purified proKLK7, EDANS-DABCYL substrate fluorescence; at 7 µM; hits give high values; 100% is mature enzyme control, 0% vehicle.
Kallikrein-7 (Homo sapiens), sequence (P49862 whole entry, looked up): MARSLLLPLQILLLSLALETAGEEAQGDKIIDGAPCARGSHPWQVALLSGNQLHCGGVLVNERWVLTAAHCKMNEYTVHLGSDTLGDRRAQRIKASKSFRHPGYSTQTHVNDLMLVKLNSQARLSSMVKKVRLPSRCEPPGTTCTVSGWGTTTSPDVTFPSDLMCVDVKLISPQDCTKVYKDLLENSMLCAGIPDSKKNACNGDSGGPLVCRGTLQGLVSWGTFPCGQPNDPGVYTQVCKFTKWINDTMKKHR
In the case of `COc1cccc(/C=C2\CC3(OC(C)=O)CCCN2C3)c1` (stereo unspecified), the activation was 0.57%. Then `COCc1c(N)c(C)nc(Cl)c1C#N`, with -1.78%. Consider `CCC(=O)Nc1ccc2c(c1)C(=O)N(C)[C@@H]1CC[C@@H](CC(=O)NCCc3ccccc3)O[C@H]1CO2`, for which the activation was -0.14%. Then `CC(=O)Nc1nc2ncccn2c1-c1ccc(C(F)(F)F)cc1`, with 17.7% (active); and `O=C1c2ccccc2NC(c2ccccc2O)N1NS(=O)(=O)c1ccccc1` (stereo unspecified), with 6.73%; and `CCOC(=O)c1csc(NC(=O)C2CCCN(S(=O)(=O)c3ccc(Cl)s3)C2)n1` (stereo unspecified), with 0.6%. Then `C=CCN1[C@H](CC(C)C)COc2cccc(N3CCCC3)c2S1(=O)=O`, with 0.16%. With `CN(C(=O)CCn1c(=S)oc2ccccc21)C1CCCCC1`, the activation is -0.28%. The value for `O=c1oc2cc(O)ccc2cc1-c1ccc(F)cc1` was 57.7% (active); that for `COC(=O)[C@]12C[C@H](CC(=O)NCc3ccccc3)C(=O)N(Cc3ccccc3)C1=C[C@H](COCc1ccccc1)O[C@@H]2C` was -0.24%. Then `O=C1CC[C@@H](COc2ccc3[nH]cc(-c4ccccc4)c3c2-c2ccccc2)N1`, with -1.38%. The value for `COC(=O)[C@]12C[C@H](CC(=O)NCc3ccccc3)C(=O)N(CCC3=CCCCC3)C1=C[C@H](C(C)C)O[C@@H]2C1CC1` was 0.56%. With `CC(=O)N1CCN(S(=O)(=O)c2cccc(C(=O)NC3CCC(C)CC3)c2)CC1` (stereo unspecified), the activation is -0.34%. The value for `CCOC(=O)c1cc2c(=O)n3ccccc3nc2n(CC(C)C)c1=NC(=O)c1c(-c2c(F)cccc2Cl)noc1C` was 0.37%; that for `COc1ccccc1NC(=O)C1=C(C)Nc2nnnn2C1c1cccc(Br)c1` (stereo unspecified) was 0.58%; that for `COc1cccc(NC(=O)COc2cc(C)cc3oc(=O)cc(C)c23)c1` was -0.24%. In the case of `COc1cccc(N2CCN(CC(=O)N(C)Cc3ccc(F)cc3)CC2)c1`, the activation was 0.13%. The value for `CCN1CCN(C(=O)CN(C)S(=O)(=O)c2ccc(OC)cc2)CC1` was -0.44%; that for `CCCCN(CCCC)CC(O)Cn1c2ccccc2c(=O)c2ccccc21` (stereo unspecified) was 22.1% (active). On to `CNc1nc(SC)nc(N(C#N)CC(=O)OC)n1`, for which the activation was -0.23%. Then `Cc1ccccc1C(=O)O`, with -0.39%; and `CCCCN1CCN(C(=O)c2ccc3c(c2)NC(=O)C(C)(C)O3)CC1`, with 0.18%.

For the compound `COc1ccc(Cn2cc(COC(=O)N(C)Cc3ccccc3)nn2)cc1`, the activation is 0.16%. As for `Cc1ccccc1NC(=O)COC(=O)c1ccc(Sc2ncn[nH]2)c([N+](=O)[O-])c1`, the activation is 0.34%. As for `C#Cc1cc(N2CCN(C(=O)c3ccoc3)CC2)n2nc(-c3cccc(Cl)c3)cc2n1`, the activation was -41%. Regarding `CCc1nn(CC(=O)N2CCN(CC)CC2)c(=O)c2cccn12`, the activation is -0.55%. The value for `O=C(c1ccncc1)N1CC[C@H]2[C@H](CCCN2Cc2ccc(F)cc2)C1` was 0.94%. Then `O=C(CSc1nc2c(c(=O)[nH]1)CCCC2)N1CCCCC1`, with 0.8%; and `CCCCOCCCNC(=O)C[C@H]1C[C@@]2(C(=O)OC)C(=C[C@H](COCc3ccccc3)O[C@@H]2C)N(Cc2cccc3ccccc23)C1=O`, with -0.35%; and `COC[C@@H]1CCCN1c1ccc2c(c1)O[C@H](C)CCN(C1CC1)S2(=O)=O`, with -0.36%. For the compound `COc1ccc(N2CCN(CCNS(=O)(=O)c3ccc(Cl)s3)CC2)cc1`, the activation is -0.36%. As to `CCOC(=O)[C@]12CCCCC/C=C\1N(Cc1ccc(OC)cc1)C(=O)[C@H]2CC(=O)NCCCN1CCCC1=O`, the activation is -0.22%. The value for `O=C(NCc1cccs1)C1CCN(S(=O)(=O)c2ccccc2[N+](=O)[O-])CC1` was 0.23%. `CCC(NC(=O)C1C2C=CC3(CN(Cc4ccccc4)C(=O)C13)O2)c1ccccc1` (stereo unspecified): the activation was -0.29%.

Take `Cc1cc(=O)oc2c3c(cc(OCC(=O)NCc4ccccn4)c12)OC(C)(C)CC3`: the activation is 12.5%. The value for `CC(C)N1C(=O)c2ccccc2NC(=O)C1C(=O)NCc1cccs1` (stereo unspecified) was 0%.

As to `O=S1(=O)c2ccc(Br)cc2OC[C@@H](Cc2ccccc2)N1Cc1cn(Cc2ccco2)nn1`, the activation was 0.26%. `Cc1oc2nc(SCC(=O)Nc3ccc(S(N)(=O)=O)cc3)nc(NC(=O)c3ccccc3)c2c1C`: the activation is 16.3% (active).

For the compound `CCCC[C@H]1C2CC(OC(=O)NCc3ccccc3)C(C2)[C@H]2CCCCN21` (stereo partly specified), the activation was 0.07%. The value for `C=CCN1C(C(=O)OC)CN(Cc2cn(Cc3ccccc3)nn2)CCS1(=O)=O` (stereo unspecified) was 0.39%; that for `O=C(Nc1nncs1)c1cccc(S(=O)(=O)N2CCCCC2)c1` was 0.4%. Then `CCOC(=O)NN1C(=O)c2ccccc2NC1c1cccc(O)c1` (stereo unspecified), with 26.7% (active); and `COC(=O)C1CN(Cc2cn(Cc3ccc(F)cc3)nn2)CCS(=O)(=O)N1Cc1ccc(Cl)cc1` (stereo unspecified), with -0.37%. The value for `COc1ccc(CCNC(=O)CSc2nc3c([nH]2)c(=O)n(C)c(=O)n3C)cc1` was 0.4%; that for `Cn1c(=O)c2cc(NC(=O)NCCc3cccs3)ccc2n1Cc1cccc(C(F)(F)F)c1` was -1.5%.

Take `C=CS(=O)(=O)N(Cc1nnn(Cc2ccccc2)c1Br)[C@H](C(=O)OC)C(C)C`: the activation is -0.36%.

Turning to `COc1cccc(CNC(=O)CNS(=O)(=O)c2ccc3nc(C)sc3c2)c1OC`, the activation was 0.09%. Take `COC(=O)Cc1nc2c(N)nc(N)nc2[nH]c1=O`: the activation is 29.9% (active).

`Cc1cc2oc3ccc(NCCC4CCCN4C)cc3c(=O)c2cc1C` (stereo unspecified): the activation is 0.31%. Then `CCN1CCN(C(=O)c2cc3cc4ccc(OC)cc4nc3s2)CC1`, with 68.7% (active). Regarding `COc1ccc(-n2c(SCC(=O)Nc3ccccc3-c3ccccc3)nnc2-c2cccnc2)cc1`, the activation was -0.23%. Regarding `O=C(CSc1nnc(COc2ccccc2)n1-c1ccc(Cl)cc1)Nc1ccc2c(c1)OCO2`, the activation was 0.41%. For `O=C(CSc1nnc(COc2ccccc2)n1Cc1ccco1)c1ccc2ccccc2c1`, the activation is 0.09%. `COCCCNC(=O)C[C@H]1C[C@@]2(C(=O)OC)C(=C[C@H](C(C)(C)C)O[C@@H]2C)N(Cc2ccc(Cl)cc2Cl)C1=O`: the activation was -0.25%.

`Cc1nc2ccccc2cc1O`: the activation was 41.8% (active).

As for `CC(=O)N1CCCN(C2=Nc3ccccc3Sc3ccccc32)CC1`, the activation was 0.25%.
